Test: TOR pathway CIT2 reporter hit retest – S. cerevisiae, GFP fusion, cherry picks, mother/daughter gates, confirmation (AID 2274)
Settings: S. cerevisiae CIT2-GFP strain, flow cytometry, 3 h; measured here: daughter cell gate; at 10 µM; stronger effect = higher value

Row | Compound | GFP response, % of DMSO
1 | N#C/C(=C\c1ccccn1)c1nc2ccccc2s1 | 433%
2 | CS(=O)(=O)Nc1cccc(C2=NN(S(C)(=O)=O)C(c3ccc4c(c3)OCO4)C2)c1 (stereo unspecified) | 103%
3 | C/C(=N\NC(=O)c1cccc(Br)c1)c1ccccn1 | 101%
4 | O=C(O)Cc1ccc2ccc3ccccc3c2c1 | 99.7%
5 | Cc1ccc(S(=O)(=O)N(Cc2ccccc2)Cc2ccco2)cc1 | 105%
6 | O=C1c2ccsc2SCCN1Cc1c(F)cccc1Cl | 99.2%
7 | CS/C(N)=N/N=C/c1ccc2c(c1)OCO2 | 103%
8 | COc1ccc(C(=O)NNC(=S)NC(=O)/C=C/c2cccs2)cc1 | 112%
9 | COCc1nnc(NC(=O)c2ccc(S(=O)(=O)N(C)C3CCCCC3)cc2)o1 | 103%
10 | COC(=O)c1ccc(/C=N/OCC(=O)NCCc2ccc(OC)c(OC)c2)cc1 | 106%
11 | CC(C)CC[n+]1ccccc1/C=C/c1ccc(N(C)C)cc1 | 119%
12 | COc1cccc(NC(=O)/C=C/c2ccc([N+](=O)[O-])cc2)c1 | 90.2%
13 | O=C(c1ccc(Cl)cc1)N1CCN(c2cccc3[nH]ccc23)CC1 | 99.1%
14 | CCc1ccc(NC(=O)c2nc(S(=O)(=O)Cc3ccccc3)ncc2Cl)cc1 | 90.9%
15 | c1ccc2oc(SCc3nc4ccccc4s3)nc2c1 | 99.1%
16 | CCOC(=O)CSC1=NC(=O)/C(=C\c2ccc(Cl)cc2)S1 | 81.6%
17 | COc1ccc(C2CC(c3ccccc3)=NN2S(=O)(=O)c2ccccc2)c(OC)c1 (stereo unspecified) | 108%
18 | FC(F)(F)c1cc(-c2cccs2)nc2cc(-c3cccs3)nn12 | 92%
19 | CC1CN(c2nc3ccccn3c(=O)c2/C=C(\C#N)C(=O)N2CCOCC2)CC(C)O1 (stereo unspecified) | 99.3%
20 | Cc1ccc(CC2CC(=O)N(Cc3ccco3)C2=O)cc1 (stereo unspecified) | 105%
21 | Cc1ccc(-c2nnc(NC(=O)c3ccc([N+](=O)[O-])o3)o2)c(C)c1 | 99.3%

Same assay, conditions: S. cerevisiae CIT2-GFP strain, flow cytometry, 3 h; measured here: mother cell gate; at 10 µM; stronger effect = higher value

Row | Compound | GFP response, % of DMSO
22 | CCCCCCNC(=O)c1c(O)c2cccc3c2n(c1=O)CCC3 | 96.1%
23 | Cc1ccc(N2CCN(C(=O)c3ccccc3)CC2)c(C)c1 | 106%
24 | COc1ccccc1-c1noc(CCC(=O)Nc2cccc(C)c2)n1 | 95.6%
25 | O=C(NC(=S)NNC(=O)c1ccc(Cl)cc1Cl)c1cccnc1 | 96.7%
26 | CN1C(=O)c2cccc3c(Cl)ccc(c23)C1=O | 98.1%
27 | Cc1nc2c(-c3ccc(F)cc3)c(C)nn2c(N2CCOCC2)c1C | 101%
28 | CCOc1cc(-c2nc3cc(C)ccn3c2NCC2CCCO2)ccc1O (stereo unspecified) | 104%
29 | CCOC(=O)CS(=O)(=O)c1nc(-c2ccccc2)cc(C(F)(F)F)n1 | 101%
30 | C[n+]1ccc(/C=C/c2c[nH]c3ccc(F)cc23)cc1 | 112%
31 | COc1cc(NC(=O)c2ccc(F)cc2)ccc1NC(=O)c1cc2ccccc2o1 | 94.7%
32 | O=C(NCc1cccnc1)c1cnc2n(c1=O)CCS2 | 99.3%
33 | O=C(Nc1cc(Sc2ccccn2)cc([N+](=O)[O-])c1)c1cccc(F)c1 | 94.9%
34 | O=C1CC(SCCO)C(=O)N1c1ccc(Oc2ccccc2)cc1 (stereo unspecified) | 106%
35 | Cc1cc(NCCN2CCOCC2)n2ncc(-c3ccccc3)c2n1 | 104%
36 | O=C(Nc1cccc(O)c1)c1ccccc1 | 97.3%
37 | Cc1nn(C)c(C(=O)Sc2cccc(Cl)c2)c1[N+](=O)[O-] | 101%
38 | COc1ccc(N2C(=O)C(Cl)=C(Nc3ccccc3O)C2=O)cc1 | 99.3%
39 | COc1ccc(Br)cc1/C=C/C(=O)c1ccc(NC(C)=O)cc1 | 96%
40 | CC(=O)N(\C=C/C=C/C=C1\Sc2ccccc2C1=O)c1ccccc1 | 131%
41 | N#C/C(=C\c1ccccn1)c1nc2ccccc2s1 | 496%

Row | Compound | GFP response, % of DMSO
42 | CS(=O)(=O)Nc1cccc(C2=NN(S(C)(=O)=O)C(c3ccc4c(c3)OCO4)C2)c1 (stereo unspecified) | 103%
43 | C/C(=N\NC(=O)c1cccc(Br)c1)c1ccccn1 | 101%
44 | O=C(O)Cc1ccc2ccc3ccccc3c2c1 | 104%
45 | Cc1ccc(S(=O)(=O)N(Cc2ccccc2)Cc2ccco2)cc1 | 104%
46 | O=C1c2ccsc2SCCN1Cc1c(F)cccc1Cl | 98.1%
47 | CS/C(N)=N/N=C/c1ccc2c(c1)OCO2 | 102%
48 | COc1ccc(C(=O)NNC(=S)NC(=O)/C=C/c2cccs2)cc1 | 100%
49 | COCc1nnc(NC(=O)c2ccc(S(=O)(=O)N(C)C3CCCCC3)cc2)o1 | 102%
50 | COC(=O)c1ccc(/C=N/OCC(=O)NCCc2ccc(OC)c(OC)c2)cc1 | 107%
51 | CC(C)CC[n+]1ccccc1/C=C/c1ccc(N(C)C)cc1 | 113%
52 | COc1cccc(NC(=O)/C=C/c2ccc([N+](=O)[O-])cc2)c1 | 88.2%
53 | O=C(c1ccc(Cl)cc1)N1CCN(c2cccc3[nH]ccc23)CC1 | 95%
54 | CCc1ccc(NC(=O)c2nc(S(=O)(=O)Cc3ccccc3)ncc2Cl)cc1 | 82.8%
55 | c1ccc2oc(SCc3nc4ccccc4s3)nc2c1 | 99.7%
56 | CCOC(=O)CSC1=NC(=O)/C(=C\c2ccc(Cl)cc2)S1 | 88.2%
57 | COc1ccc(C2CC(c3ccccc3)=NN2S(=O)(=O)c2ccccc2)c(OC)c1 (stereo unspecified) | 104%
58 | FC(F)(F)c1cc(-c2cccs2)nc2cc(-c3cccs3)nn12 | 94.4%
59 | CC1CN(c2nc3ccccn3c(=O)c2/C=C(\C#N)C(=O)N2CCOCC2)CC(C)O1 (stereo unspecified) | 102%
60 | Cc1ccc(CC2CC(=O)N(Cc3ccco3)C2=O)cc1 (stereo unspecified) | 109%
61 | Cc1ccc(-c2nnc(NC(=O)c3ccc([N+](=O)[O-])o3)o2)c(C)c1 | 91.5%
